Reference: PubChem BioAssay (Tox21)
Where “and” joins values, the source holds several entries; their conditions need not be identical. Identical values can stand only once. Inconclusive results are not listed. Some compounds were tested as several samples or in several runs, with calls that do not always agree. Calls of active or inactive are those of the source. The call rests on the fitted dose curve; in most records, active means well fitted inhibition curve with a large enough effect in the signal ratio in the repeat runs (not every such curve was filed as active); inconclusive means weak or mixed curves; inactive means flat fitted curve, though single readings scatter; the % refers to the signal ratio.

Target: Progesterone receptor (Homo sapiens) (UniProt P06401)
Sequence (P06401 whole entry, looked up): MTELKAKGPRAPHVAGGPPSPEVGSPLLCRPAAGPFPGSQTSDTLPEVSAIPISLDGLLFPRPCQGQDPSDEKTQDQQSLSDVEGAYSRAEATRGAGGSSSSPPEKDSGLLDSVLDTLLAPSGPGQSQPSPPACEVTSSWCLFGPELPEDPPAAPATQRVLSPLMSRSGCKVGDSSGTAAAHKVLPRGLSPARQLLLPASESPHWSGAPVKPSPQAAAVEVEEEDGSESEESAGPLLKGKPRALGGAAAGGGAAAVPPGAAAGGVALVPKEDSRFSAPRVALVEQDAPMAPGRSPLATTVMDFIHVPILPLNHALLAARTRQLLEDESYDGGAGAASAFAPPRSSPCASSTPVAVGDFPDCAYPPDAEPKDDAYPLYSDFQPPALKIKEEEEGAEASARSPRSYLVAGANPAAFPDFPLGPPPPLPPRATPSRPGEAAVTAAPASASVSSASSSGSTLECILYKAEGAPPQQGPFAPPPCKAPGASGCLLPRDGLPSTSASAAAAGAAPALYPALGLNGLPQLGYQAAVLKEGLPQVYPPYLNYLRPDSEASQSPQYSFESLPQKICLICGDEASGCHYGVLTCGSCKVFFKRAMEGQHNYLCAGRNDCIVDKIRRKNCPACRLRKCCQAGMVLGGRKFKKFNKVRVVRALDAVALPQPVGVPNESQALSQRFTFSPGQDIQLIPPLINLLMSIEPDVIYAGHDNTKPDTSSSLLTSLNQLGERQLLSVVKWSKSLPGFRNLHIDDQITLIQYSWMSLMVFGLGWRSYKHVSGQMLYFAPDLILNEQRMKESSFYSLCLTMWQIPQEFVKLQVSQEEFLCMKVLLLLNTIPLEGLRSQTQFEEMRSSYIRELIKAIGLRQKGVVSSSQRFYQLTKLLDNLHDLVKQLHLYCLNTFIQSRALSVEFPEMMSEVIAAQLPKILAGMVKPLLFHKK
Assay: qHTS assay to identify small molecule antagonists of the progesterone receptor (PR) signaling pathway (AID 1346795)
Conditions: PR-UAS-bla HEK293T, beta-lactamase FRET ratio, 16 h; series mostly up to 92.4 µM; activity change, negative = inhibition: at the top concentration
Description: National Center for Advancing Translational Sciences [NCATS]
NIH Chemical Genomics Center [NCGC]
U.S. Environmental Protection Agency [EPA]
National Institutes of Environmental Health Sciences [NIEHS]
National Toxicology Program [NTP]
U.S. Food and Drug Administration [FDA]
Progesterone receptor (PR), a nuclear hormone receptor, plays an important role in development, metabolic homeostasis and reproduction. […] Endocrine disrupting chemicals (EDCs) and their interactions with steroid hormone receptors like PR causes disruption of normal endocrine function. To identify the compounds that inhibit PR signaling, a PR-UAS-bla GripTite cell line i.e. PR-UAS-bla HEK293T (Invitrogen, Carlsbad, CA, USA) containing a beta-lactamase reporter gene under the control of an Upstream Activator Sequence (UAS) was used to screen Tox21 10K compound library.
Tox21 Assay Protocol Summary:
PR-UAS-bla HEK293T cells were dispensed at 3,000 cells/4 uL of assay medium containing 2% charcoal stripped FBS per well into black wall/clear-bottom 1536-well plates using a Multidrop Combi (ThermoFisher Scientific, Waltham, MA) dispenser. After the assay plates were incubated at a 37C and 5% CO2 for 6 hr, 23 nL of compounds dissolved in DMSO, positive controls or DMSO only was transferred to the assay plate by a Pintool station (Kalypsys, San Diego, CA), followed by addition of 1 uL (1nM as final concentration) of Promegestone (R5020) in assay medium using a BioRAPTR FRD (Flying Reagent Dispenser, Aurora Discovery, San Diego, CA). The plates were incubated at 37C and 5% CO2 for 16 hr. Then 1 uL of LiveBLAzer B/G FRET substrate was added using a FRD. After the plates were incubated at room temperature for 2 hours, fluorescence intensity was measured by an Envision plate reader (PerkinElmer, Shelton, CT).
On the % scale 0 is the no-effect control and ±100 the full control effect; potency means the concentration at half of the fitted maximal effect.

SMILES	Potency	activity change, negative = inhibition
CCCN[C@H]1CCc2nc(N)sc2C1	inactive	
COC(c1ccccc1)(c1ccccc1)[C@H](Oc1nc(C)cc(C)n1)C(=O)O		1.42% [at 42.5 µM] (inactive)
O=C(O)Cn1cnnn1		5.2% [at 42.5 µM] (inactive)
CNC1(C)C2CCC(C2)C1(C)C (stereo not given)		6.04% [at 42.5 µM] (inactive)
C#CC(C)(CC)OC(=O)c1ccccc1C(=O)O (stereo not given)		4.71% [at 42.5 µM] (inactive)
COc1ccc(Cc2cnc(N)nc2N)cc1OC		12.9% [at 42.5 µM] (inactive)
C=CC(=O)OCCCCCCOC(=O)C=C		-3.04% (inactive)
OCCN1CCNCC1	inactive	
c1ccc2n[nH]nc2c1		2.65% (inactive)
[Cl][In]([Cl])[Cl]		9.32% (inactive)
O=C1CC2(CCCC2)CC(=O)N1CCCCN1CCN(c2ncccn2)CC1		2.05% [at 42.5 µM] (inactive)
CCCNC(C)C(=O)Nc1ccccc1C (stereo not given)		9.2% [at 42.5 µM] (inactive)
COc1nc(C)nc(Cl)c1NC1=NCCN1		6.48% [at 42.5 µM] (inactive)
CCc1cc(C(C)(C)C)c(O)c(C(C)(C)C)c1	inactive	
Oc1c(Cl)cc(Cl)cc1Sc1cc(Cl)cc(Cl)c1O	21.7 µM (active) and 49.3 µM (active)	
CC(=O)OCCOCCOCCOC(C)=O		8.69% (inactive)
CC1=C(C=O)C(C)(C)CC=C1		5.62% (inactive)
CC(=O)CC(=O)Nc1ccc2[nH]c(=O)[nH]c2c1		-0.0937% (inactive)
CCC(=O)/C=C/C1C(C)=CCCC1(C)C (stereo not given)	inactive	
CCOc1ccccc1C(N)=O	inactive and 26.6 µM (active)	

SMILES	Potency	activity change, negative = inhibition
CC[C@H]1CN2CCc3cc(OC)c(OC)cc3[C@@H]2C[C@@H]1C[C@H]1NCCc2cc(OC)c(OC)cc21	0.772 µM (active)	
O=Cc1ccc(Cl)cc1		6.96% (inactive)
Oc1ccc(Cl)cc1Cc1cc(Cl)ccc1O	15.6 µM (active) and 15.4 µM (active) and 18.8 µM (active)	
CC(=O)N[C@@H](CS)C(=O)O	inactive	
CC(=O)OCC1=C(C(=O)O)N2C(=O)[C@@H](NC(=O)Cc3cccs3)[C@H]2SC1		7.46% [at 42.5 µM] (inactive)
O=C1Nc2ccccc2C1(c1ccc(O)cc1)c1ccc(O)cc1	54.5 µM (active)	
COC(=O)c1cccc(C(=O)OC)c1	inactive	
Oc1c(Cl)cc(Cl)c(Cl)c1Cc1c(O)c(Cl)cc(Cl)c1Cl	48.6 µM (active)	
CC(=O)O[C@]1(C(C)=O)CC[C@H]2[C@@H]3C[C@H](C)C4=CC(=O)CC[C@]4(C)[C@H]3CC[C@@]21C		-20% [at 42.5 µM] (inactive)
CC(=O)C1=C(C)[C@@H]2C[C@@]3(C1)[C@H](C)CC[C@H]3C2(C)C		2.23% (inactive)
NNCCc1ccccc1		-0.147% [at 42.5 µM] (inactive)
CC(COc1ccccc1)N(CCCl)Cc1ccccc1 (stereo not given)	30.6 µM (active) and 26.6 µM (active)	
C[N+]1([O-])CCOCC1		0.945% (inactive)
CC(C)(C)NC(=O)[C@@H]1CN(Cc2cccnc2)CCN1C[C@@H](O)C[C@@H](Cc1ccccc1)C(=O)N[C@H]1c2ccccc2C[C@H]1O		3.55% [at 42.5 µM] (inactive)
NC(Cc1ccc(Cl)cc1)C(=O)O (stereo not given)		-0.261% [at 0.348 µM] (inactive)
CC(C)CCOC(=O)c1ccc(N(C)C)cc1		-23.4% [at 42.5 µM] (inactive)
c1cc(C(c2ccc(OCC3CO3)cc2)C(c2ccc(OCC3CO3)cc2)c2ccc(OCC3CO3)cc2)ccc1OCC1CO1 (stereo not given)	inactive	
Nc1cc(Cl)c(-c2cc(Cl)c(N)cc2Cl)cc1Cl	2.73 µM (active)	
Cc1occc(=O)c1OC(=O)C(C)C		3.4% (inactive)
Cc1cccc2n[nH]nc12		-9.52% (inactive)
